# Assay results from article PMC5540273 (PLoS ONE, 2017).
# How the values were obtained:
# Settings in all cases: concentration: 1 μM, replicates: in singlicate; n = 1
# [1] = tested on: CAMK2G
# [2] = tested on: CAMK4
# [3] = tested on: CAMKK1
# [4] = tested on: CAMKK2
# [5] = tested on: CASK
# [6] = tested on: T1, CDC2L1
# T1 construct: gene CDK11B
# [7] = tested on: CDC2L2
# [8] = tested on: T2, CDC2L5
# T2 construct: gene CDK13
# [9] = tested on: T3, CDK11
# T3 construct: gene CDK19
# [10] = tested on: CDK2
# [11] = tested on: CDK3
# [12] = tested on: CDK4-cyclinD1
# [13] = tested on: CDK4-cyclinD3
# [14] = tested on: CDK4
# [15] = tested on: CDK5
# [16] = tested on: CDK7
# [17] = tested on: CDK8
# [18] = tested on: CDK9
# [19] = tested on: CDKL1
# [20] = tested on: CDKL2
# 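Further: KINOMEscan kinase panel screen.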
SMILES,%Inh [1],%Inh [2],%Inh [3],%Inh [4],%Inh [5],%Inh [6],%Inh [7],%Inh [8],%Inh [9],%Inh [10],%Inh [11],%Inh [12],%Inh [13],%Inh [14],%Inh [15],%Inh [16],%Inh [17],%Inh [18],%Inh [19],%Inh [20]
O=c1cc(N2CCOCC2)nc2n(Cc3ccc(F)c(Cl)c3)ccn12 [GSK2297099],28%,0%,28%,24%,2%,3%,28%,0%,0%,0%,6%,0%,20%,0%,0%,0%,10%,7%,10%,8%
Cc1ccc(-c2ccc3c(ccc4sc5c(c43)NC[C@@H](C)N=C5N(C)C)n2)cn1,0%,20%,0%,0%,2%,4%,0%,0%,0%,0%,0%,0%,0%,0%,0%,6%,0%,0%,0%,0%
COC(=O)c1c(-c2ccccc2)c2cc(Br)ccc2c(=O)n1Cc1ccc(S(C)(=O)=O)cc1,21%,0%,10%,30%,0%,11%,0%,14%,24%,6%,0%,0%,5%,0%,15%,29%,0%,3%,0%,0%
O=C(Nc1n[nH]c2nc(-c3ccccc3)c(Br)cc12)C1CC1 [SB-708998],4%,0%,0%,0%,0%,0%,0%,0%,0%,0%,0%,0%,0%,10%,10%,1%,0%,0%,0%,30%
Cl.NS(=O)(=O)c1cccc(Nc2cc(-c3ccc(F)cc3)n[nH]2)c1 [GW824645],0%,2%,0%,0%,20%,0%,0%,0%,3%,5%,29%,0%,0%,0%,0%,1%,0%,5%,3%,0%
CCC(=O)c1c(-c2ccccc2)c2cc(Cl)ccc2c(=O)n1Cc1cc(C(=O)NC2CC2)n(C)n1,6%,0%,2%,15%,0%,4%,0%,0%,3%,0%,0%,3%,0%,0%,0%,12%,14%,11%,0%,3%
COc1ccc(CNC(=O)NC2CCN(c3ccnc(Nc4ccc(F)cc4)n3)C2)cc1 (stereo not drawn) [GSK1379706],38%,0%,17%,26%,19%,2%,0%,0%,22%,3%,20%,52%,0%,49%,0%,4%,60%,5%,10%,31%
COc1cccc(C2=C(Nc3cccc(C(=O)O)c3)C(=O)NC2=O)c1 [SB-390770],14%,0%,1%,14%,13%,0%,0%,0%,0%,15%,9%,9%,0%,0%,0%,0%,4%,0%,0%,24%
COc1ccc(Nc2nccc(N3CCC(NS(=O)(=O)c4ccc(NC(C)=O)cc4)C3)n2)cc1 (stereo not drawn) [GSK1379729],9%,4%,12%,5%,0%,0%,17%,0%,11%,2%,20%,8%,0%,13%,12%,0%,35%,0%,0%,14%
Cc1ccccc1COc1cc(-n2cnc3cc(Cl)ccc32)sc1C(N)=O [GW813349],0%,0%,0%,0%,17%,0%,0%,0%,23%,0%,0%,25%,3%,0%,0%,0%,14%,0%,34%,13%
Cc1nn2c(=O)cc(N3CCOCC3)nc2n1Cc1cccc(Cl)c1Cl [GSK2342769],10%,25%,2%,9%,0%,0%,6%,0%,16%,0%,16%,0%,0%,0%,0%,0%,0%,0%,0%,19%
COc1cc2ncn(-c3cc(OCc4ccncc4)c(C(N)=O)s3)c2cc1OC [GSK336313],18%,0%,0%,22%,7%,0%,23%,0%,0%,0%,10%,0%,18%,0%,0%,2%,0%,0%,5%,15%
Cc1cc(Nc2nc(-c3cccc(C)n3)nc3ccccc23)ccn1 [GW872411],0%,0%,0%,0%,7%,0%,0%,0%,0%,0%,0%,0%,0%,0%,0%,0%,0%,0%,17%,0%
O=C(NCc1cccs1)c1cc(C(=O)c2c(Cl)cccc2Cl)c[nH]1 [GW823670],0%,15%,0%,0%,5%,0%,0%,0%,14%,0%,15%,0%,0%,0%,0%,0%,16%,0%,8%,0%
CCc1ccc(-c2ccc3c(c2)-c2nn(C)cc2S(=O)(=O)N3C)cc1,4%,0%,22%,9%,14%,0%,0%,16%,8%,0%,0%,14%,0%,0%,12%,0%,0%,0%,9%,19%
COc1cc(OC)cc(-c2cc3cnc(N)nc3nc2NC(=O)NC(C)(C)C)c1,23%,0%,16%,29%,0%,2%,0%,0%,0%,0%,14%,0%,8%,0%,0%,31%,0%,0%,0%,0%
COc1ccc(-c2coc3ccc(-c4nnc(SCc5cccc(C#N)c5)o4)cc23)cc1,0%,0%,0%,0%,8%,0%,10%,0%,0%,6%,0%,0%,0%,0%,18%,9%,0%,0%,5%,0%
COc1cc(Nc2ccnc3ccc(C(F)(F)F)cc23)cc(OC)c1OC [GW577382],12%,10%,15%,0%,25%,0%,17%,0%,19%,4%,16%,39%,0%,10%,0%,1%,47%,0%,6%,21%
COc1cc2ncn(-c3cc(OCc4ccc(S(C)(=O)=O)cc4)c(C(N)=O)s3)c2cc1OC [GW869979],0%,0%,0%,0%,37%,0%,14%,31%,0%,0%,0%,14%,16%,9%,0%,0%,0%,0%,0%,0%
CC(C)(C)c1ccc(C(=O)Nc2cn3cc(-c4ccccc4)ccc3n2)cc1,0%,14%,0%,0%,1%,0%,11%,0%,0%,0%,12%,14%,0%,0%,0%,5%,5%,6%,29%,5%
O=C(Nc1n[nH]c2nc(-c3ccccc3)c(Cl)cc12)C1CC1 [SB-734909],0%,0%,0%,1%,35%,0%,18%,0%,0%,2%,0%,0%,0%,9%,0%,15%,3%,0%,41%,35%

SMILES,%Inh [1],%Inh [2],%Inh [3],%Inh [4],%Inh [5],%Inh [6],%Inh [7],%Inh [8],%Inh [9],%Inh [10],%Inh [11],%Inh [12],%Inh [13],%Inh [14],%Inh [15],%Inh [16],%Inh [17],%Inh [18],%Inh [19],%Inh [20]
CCC(=O)c1c(-c2ccccc2)c2cc(Cl)ccc2c(=O)n1Cc1ccc(C(=O)O)cc1,0%,0%,0%,0%,0%,0%,0%,0%,0%,0%,0%,0%,0%,0%,0%,0%,4%,0%,0%,7%
CCCC(=O)Nc1n[nH]c2ncc(-c3cccc4ccccc34)cc12 [SB-642057],28%,22%,20%,30%,34%,0%,1%,0%,0%,56%,51%,0%,37%,0%,0%,0%,7%,0%,10%,0%
C[C@@H]1CC[C@H](C(=O)NC2CCCCC2)CN1c1cc(-c2ccc3c(N)n[nH]c3c2)nc(N)n1 [GSK2291363],38%,0%,24%,37%,18%,0%,23%,0%,7%,1%,18%,0%,0%,14%,15%,0%,37%,0%,0%,26%
COc1cc(Nc2nccc(N3CCC(NC(=O)C4COc5ccccc5O4)C3)n2)cc(OC)c1OC (stereo not drawn) [GSK1379761],26%,0%,20%,14%,0%,0%,4%,0%,7%,0%,0%,52%,0%,70%,0%,57%,57%,0%,11%,11%
O=C1NC(=O)C(c2ccccc2)=C1Nc1cccc(O)c1 [SB-390534],13%,0%,0%,0%,1%,0%,0%,1%,0%,2%,6%,0%,0%,0%,0%,0%,0%,0%,1%,11%
Nc1ncnc2c1ncn2-c1cccc2ccccc12 [SKF-97184],0%,38%,0%,0%,22%,0%,11%,26%,23%,0%,0%,0%,0%,13%,0%,22%,38%,1%,33%,0%
COc1ccc(-c2cc3c(C)nc(N)nc3n([C@H]3CC[C@H](O)CC3)c2=O)cn1,0%,0%,0%,0%,0%,0%,0%,0%,0%,0%,8%,0%,0%,0%,0%,7%,0%,0%,0%,0%
Nc1nccc2scc(-c3ccc4c(c3)CCN4C(=O)Cc3ccccc3)c12 [GSK2576924],0%,3%,0%,7%,15%,8%,16%,0%,57%,0%,9%,0%,0%,13%,0%,7%,70%,0%,7%,17%
COc1ccc(-c2cc3c(C)nc(N)nc3n([C@H]3CC[C@H](OCCO)CC3)c2=O)cn1,0%,5%,5%,0%,0%,11%,0%,0%,34%,0%,0%,0%,0%,0%,19%,14%,0%,4%,10%,0%
COc1cc2nccc(Nc3cccc(Oc4ccccc4)c3)c2cc1OC.Cl [GW284543],19%,0%,8%,19%,1%,0%,11%,0%,0%,0%,0%,1%,0%,30%,0%,0%,37%,0%,9%,7%
O=C(Nc1n[nH]c2cc(-c3ccccc3F)ccc12)C1CC1 [SB-733371],0%,0%,0%,0%,0%,0%,0%,33%,0%,25%,7%,0%,0%,0%,0%,0%,0%,0%,11%,79%
CCn1c(-c2nonc2N)nc2ccccc21 [SB-693162/GW549034],1%,0%,9%,0%,0%,0%,29%,0%,11%,0%,48%,0%,46%,13%,12%,20%,0%,0%,8%,0%
Cc1cccc(-c2cc(-c3c[nH]nc3-c3ccccn3)ccn2)c1 [GW679395],21%,0%,9%,7%,24%,0%,0%,0%,9%,0%,9%,0%,0%,0%,0%,0%,4%,0%,0%,14%
OCCCNc1nccc(-c2c(-c3cccc(C(F)(F)F)c3)nn3cc(C(F)(F)F)ccc23)n1 [GW630813],17%,0%,5%,12%,2%,0%,9%,0%,2%,25%,1%,0%,0%,29%,0%,0%,15%,0%,0%,7%
CCn1c(-c2ccoc2)nc2cnccc21 [SB-733887],6%,0%,4%,4%,3%,0%,6%,0%,0%,4%,23%,5%,29%,0%,0%,60%,33%,0%,0%,16%
Cl.c1ccc(Cn2cnc3cc(Nc4ncnc5ccccc45)ccc32)cc1 [GW272142],32%,0%,9%,31%,26%,0%,13%,0%,8%,0%,0%,0%,1%,28%,0%,0%,21%,0%,6%,9%
O=C(NCCNc1ccnc(Nc2ccc(F)cc2)n1)Nc1ccc2c(c1)OCO2 [GSK1379882],21%,0%,10%,15%,18%,9%,20%,0%,10%,0%,0%,0%,0%,8%,0%,0%,25%,7%,0%,15%
Nc1n[nH]c2nnc(-c3ccccc3)c(-c3ccccc3)c12 [GW554060],17%,0%,13%,11%,71%,0%,0%,0%,0%,0%,17%,2%,0%,22%,0%,0%,14%,0%,0%,0%
Fc1cccc(CSc2nnc(-c3ccc4c(c3)CCO4)o2)c1,20%,0%,9%,6%,0%,0%,0%,17%,0%,8%,0%,0%,17%,0%,4%,0%,0%,0%,3%,4%
CCCNC(=O)Nc1ccc(Oc2ncnc3ccn(C)c23)cc1,15%,0%,5%,9%,13%,0%,0%,6%,3%,7%,0%,0%,0%,20%,19%,0%,0%,0%,0%,4%
CCC(=O)c1c(-c2ccccc2)c2cc(Cl)ccc2c(=O)n1Cc1cc(S(C)(=O)=O)n(CC(F)F)n1,0%,0%,0%,6%,5%,1%,2%,24%,0%,0%,0%,0%,0%,0%,0%,0%,0%,2%,0%,0%
